# In the library only some 6.5% were active in any assay of this set; here they are far more common.
# HCMV antiviral – blocks human cytomegalovirus replication; HFF cells, HCMV-luciferase reporter, 72 h; active compounds read low; activity change, negative = inhibition, % at 57.5 µM; 410,000 compounds, 4.5% hits; AID 1259415; in the data active = activity change below about -60%; inconclusive = no clear call, values can overlap the other calls; inactive = above about -39%
#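 Screen run at 2 compound doses on HFFs infected with reporter HCMV, MOI 1 PFU/cell. Luciferase activity from cell lysates at 72 h post infection gave inhibition relative to buffer-only and Salinomycin wells.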
# Lassa entry inh – inhibitors of Lassa virus binding or cell entry | Lassa virus pseudotype entry inhibition, cell reporter | Potency, µM (top dose mostly 37.9 µM), for inactives: top-dose activity change, negative = inhibition, actives largely listed as inhibitors | 300,000 compounds, 1.2% hits | AID 540256; calls by dose curve; tested in HEK293 cells; note: potency is the fitted concentration of half-maximal effect; nearly all actives have a fitted effect of over 50% in size
# Vaccinia mCherry – inhibitors of vaccinia virus infection (mCherry reporter signal) | 310,000 compounds, 0.63% hits | Potency, µM (series often up to 36.5 µM), for the others: top-dose activity change, negative = inhibition, actives largely listed as inhibitors | AID 720579 | Vaccinia virus mCherry reporter infection, fluorescence; calls by dose curve; tested in A549 cells; note: potency is the fitted concentration of half-maximal effect; nearly all actives have a fitted effect of over 35% in size
# MARV entry inh – blocks Marburg virus binding to or entry into cells. Marburg virus pseudotyped entry inhibition, cell reporter. Potency, µM (highest dose often 37.8 µM), without a hit: at the top dose activity change, negative = inhibition, actives largely listed as inhibitors. 300,000 compounds, 1.8% hits; calls by dose curve; tested in HEK293 cells; note: potency is the fitted concentration of half-maximal effect
# FMDV inh – antivirals against foot and mouth disease virus; FMDV antiviral cell-based qHTS; Potency, µM (top dose mostly 57.9 µM), inactives show at the highest dose activity change, negative = inhibition, hits mostly inhibitors; 410,000 compounds, 1.2% hits; AID 1159524; calls by dose curve; tested in HEK293T cells; note: read-out not given here; potency is the fitted concentration of half-maximal effect; nearly all actives have a fitted effect of over 45% in size
# VACV Venus inh – vaccinia inhibition (Venus reporter); Vaccinia virus Venus reporter expression, fluorescence; Potency, µM (series often up to 36.5 µM), inactives show at the highest dose activity change, negative = inhibition, actives largely listed as inhibitors; 330,000 compounds, 0.46% hits; AID 720580; calls by dose curve; tested in A549 cells; note: potency is the fitted concentration of half-maximal effect; nearly all actives have a fitted effect of over 30% in size
# * = called active by the depositor; i = inactive; u = inconclusive; x = no result shown; ! = not confirmed by another sample; [ ] = another dose, or the depositor's remark. % is set by controls: 0 for no effect and ±100 for the full control effect.
SMILES,HCMV antiviral,Lassa entry inh,Vaccinia mCherry,MARV entry inh,FMDV inh,VACV Venus inh
CCOC(=O)NNc1ccc2nonc2c1[N+](=O)[O-],x,u,i,11µM*,-25%,0%
Cc1ccc(C)n1Cc1ccc(C(=O)O)cc1,x,-4%,x,9.2µM*,3%,x
CN1C(=O)C2C[C@@]3(Br)c4ccccc4N(OOSc4ccccc4)[C@H]3N2C(=O)[C@@H]1Cc1ccccc1 (stereo partly drawn),-71*,x,-6%,x,-4%,-21%
COc1ccc(F)cc1S(=O)(=O)NCc1cc(=O)n(C)c(=O)n1C,0,x,x,x,29%,x
CCC[C@H]1[C@H](N(C)Cc2cccs2)CC[C@@]23CCCN2C(=O)CCC[C@@H]13,-5,x,x,x,x,x
Cc1ccc(NC(=O)NC2CCCCCCC2)cc1C,-84*,x,x,x,12%,x
CC(C)c1ccc(CN2CCC2(C)C(=O)Nc2cnc3ccccc3c2)cc1 (stereo not drawn),-13,x,i,x,-27%,-11%
Clc1ccc2c(N3CCNCC3)ccnc2c1,-109*,28%,-12%,8%[46.1 µM],1%,-11%
CC(C)c1ccc(C(C)NC(=S)NC2CCCCC2)cc1 (stereo not drawn),-89*,x,x,x,u,x
COc1ccc(-n2c(C)cc(C(=O)COc3ccc(C)nc3[N+](=O)[O-])c2C)cc1,-90*,-28%,-6%,-33%,u,-4%
COC(=O)C1=C(C(=O)OC)[C@@H]2N(Cc3ccccc3)c3ccccc3[C@@]23C[C@@H](C(=O)OC)N(C(=O)NCCBr)C3=N1,x,x,x,8%[14.2 µM],x,x
Cc1ccc(-c2nnc(SCCC(=O)Nc3ccccc3)n2C)cc1,x,x,-10%,x,x,-19%
COc1cc(=O)n2c(c1C(=O)NCc1ccsc1)CCN(Cc1nc3ccccc3[nH]1)CC2,x,x,-9%,x,-4%,-15%
Oc1ccc(N2CCN(c3ccnc4cc(Cl)ccc34)CC2)cc1,-66*,-17%[46.1 µM],u,u,-12%,5%
CCCc1nc2oc3c(NCCOCCO)ncnc3c2c2c1COC(C)(C)C2,-102*,-3%,x,-20%,u,x
CCCCCCC(=O)Cc1cc(OC)c(OC)cc1C=C(C(C)=O)C(=O)OC,x,x,x,-11%[14.2 µM],x,x
O[C@H]1CN(CC2CCCCC2)[C@@H](c2ccc(Cl)cc2)C[C@@H]1n1cc(C2CC2)nn1,-71*,x,-27%,x,u,u
CCn1ncc(N2CCOCC2)c(Cl)c1=O,34,x,-16%,x,11%,-7%
C#Cc1ccccc1OCCCN1CCC(C(O)(c2ccccc2)c2ccccc2)CC1,-13,x,-25%,x,-6%,u
CCOC(=O)c1ccc(NC(=O)Cn2nc(C)c3ccccc3c2=O)cc1,21,x,x,x,-6%,x
COc1ccc(N2CCN(C(=O)c3cc(-c4cccs4)nc4ccccc34)CC2)cc1,-6,x,-21%,11µM*,16%,-15%
Cc1n[nH]c(=O)c2c(NC(=O)CSc3nc4ccccc4c(=O)n3CCCO)oc(C)c12,-87*,-5%,-13%,-12%[46.1 µM],-19%,-4%
NC(=O)c1cn(C2OC(CO)C(O)C2O)c2ncnc(N)c12 (stereo not drawn),-97*,0.29µM*,0.32µM*,0.073µM*,u,0.32µM*
Nc1ncnc2c1ncn2[C@@H]1O[C@H](CO)[C@@H](O)[C@H]1O,52,11%,-12%,17%,-22%,0%
COc1ccc(S(=O)(=O)N2c3ccccc3OCC2C)cc1 (stereo not drawn),-66*,u,u,-19%[46.1 µM],-18%,-22%
SMILES,HCMV antiviral,Lassa entry inh,Vaccinia mCherry,MARV entry inh,FMDV inh,VACV Venus inh
Oc1ccc(CN2CCC(Cc3ccccc3)CC2)c2cccnc12,-101*,2.8µM*,-21%,u,u,u
CC1CC(CCN)(c2ccccc2)C(C)CN1C (stereo not drawn),u,6%,i[7.34 µM],4µM*,9%,7%[7.34 µM]
CCC(NC(=S)NC1CCCCC1)c1ccccc1 (stereo not drawn),-89*,x,x,x,x,x
COC(=O)CSc1nc2ccc(NC(=O)c3ccccc3C(=O)N3CCOCC3)cc2s1,-64*,-2%,-13%,-2%,-17%,-3%
COC(=O)/C=c1\s/c(=C(/C#N)C(=O)N2CCCCC2)n(-c2ccccc2)c1=O,x,x,x,-33%,x,x
O=C(NCc1ccco1)c1ccc2c(c1)N(Cc1ccccc1)C(=O)c1ccccc1S2(=O)=O,-20,-18%[46.1 µM],-10%,1%[46.1 µM],-9%,-6%
O=S(=O)(Nc1cccnc1Cl)c1ccc2c(c1)OCCO2,0,u,-4%,3%,6%,-6%
Cc1ccccc1-c1cccc(CN2CCc3nnc(C(C)NC(=O)c4cccnc4)n3CC2)c1 (stereo not drawn),x,x,-19%,x,-5%,-11%
Cc1cccc(NC(=O)c2ccccc2C(=O)Nc2cccc(C)c2)c1,-38,0%,-11%,u,24%,-4%
C/C(=N\NC(=S)NCc1ccccc1)c1ccc(Cl)s1,u,-29%,-19%,u,50%,-19%
OC1(c2cccc(C(F)(F)F)c2)CCN(c2ccc(-c3ccccc3)nn2)CC1,17,u,-7%,13%,50%,-13%
COc1ccc(/C(O)=C2\C(=O)C(=O)N(Cc3ccco3)[C@@H]2c2cccs2)cc1,x,x,x,-1%,x,x
O=C(c1ccc(F)cc1)C1CCN(CCCn2c(=O)[nH]c3ccccc32)CC1,-33,x,x,x,x,x
CCC(C)NC(=O)CSc1nnc(-c2cc(-c3cccs3)nc3ccccc23)o1 (stereo not drawn),-19,-8%,x,-7%,-22%,2.8µM*
CCN1CCN(Cc2ccc(NC(=O)c3ccc(C)c(NC(=O)c4ccnnc4)c3)cc2C(F)(F)F)CC1,-4,x,i,x,-2%,-25%
COc1cc(OC)cc(C(=O)NCC(=O)N2CC=C(c3ccccc3)CC2)c1,-5,-7%,u,u,-10%,u
CCCCSP1(=S)NCCCN1,-13,-16%,x,12%,-1%,10%
Cc1ccsc1/C=N/NC(=O)CNC(=O)c1ccccc1,0,x,x,x,-5%,x
Cc1cccc(N/C(N)=N/c2nc3c(c(=O)[nH]2)CCCC3)c1,8,4%,x,-45%,4%,x
CCn1c(CCC(N)=O)nnc1SCC(=O)Nc1cccc(S(=O)(=O)N2CCCC2)c1,-34,x,x,x,-9%,x
Cc1ccnc(NC(=O)Nc2cccc(F)c2)c1,12,6.5µM*,x,u,-34%,x
Cc1ccc(N(C(=O)Nc2ccccc2)C2=NCCC2)cc1,-35,-11%[46.1 µM],i,26%[46.1 µM],-17%,-16%
COc1cccc(OCCSc2nnc3sc4ccccc4n23)c1,39,u,x,-1%,-9%,-6%
O=C1O[C@@H](N2CCN(C/C=C\c3ccccc3)CC2)c2ccccc21,x,x,x,3%,x,x

# Screening results as filed in PubChem.
